JMJD2A Tudor inh: blocks the human JMJD2A Tudor domain | AlphaScreen JMJD2A-Tudor / H3K4me3 peptide binding | AID 504339 | hit rate 4.4% among 390,000 | O75164 | Potency, µM (titrated, usually from 114 µM), actives largely listed as inhibitors; also: nearly all actives have a fitted effect of over 50% in size
HP1b binding inh: inhibitors of HP1-beta chromodomain binding to methylated histone tails. P83916. Potency, µM (series often up to 114 µM), most hits filed as inhibitors. hit rate 0.56% among 390,000. AlphaScreen HP1-beta / biotin-H3K9me3 peptide binding; also: nearly all actives have a fitted effect of over 70% in size
Target sequence (P83916 whole entry, looked up): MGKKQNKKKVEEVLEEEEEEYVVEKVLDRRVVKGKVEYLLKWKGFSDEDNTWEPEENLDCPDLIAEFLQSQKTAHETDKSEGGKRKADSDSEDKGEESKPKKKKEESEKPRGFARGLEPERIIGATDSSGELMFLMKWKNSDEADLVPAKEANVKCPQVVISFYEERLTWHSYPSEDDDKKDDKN
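AlphaScreen: HP1-beta (50 nM) preformed 30 min with biotin-H3(1-18)K9me3 peptide (50 nM) in PBS pH 7.4, 0.01% Tween-20. Compound added for 30 min at RT, then streptavidin donor/nickel chelate acceptor beads (10 ug/mL) for 30 min.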
BAZ2B inh: blocks human BAZ2B. Q9UIF8. AlphaScreen BAZ2B-H3K14Ac peptide displacement. Potency, µM (highest dose often 114 µM), most hits filed as inhibitors. hit rate 4.4% among 360,000; also: nearly all actives have a fitted effect of over 60% in size
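Multi-concentration screen (max 110 uM) measuring displacement of acetylated histone H3 peptide from BAZ2B by AlphaScreen, using 50 nM protein, 50 nM peptide and 10 ug/mL streptavidin donor plus Ni-chelate acceptor beads.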
G9a inh: blocks human histone lysine methyltransferase G9a; G9a H3K9 monomethylation, AlphaScreen, 2 h; Q96KQ7; hit rate 8.8% among 350,000; Potency, µM (series often up to 102 µM), most hits filed as inhibitors; also: nearly all actives have a fitted effect of over 75% in size
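Step 1: enzyme (final 20 nM) with compound, 15 min RT. Step 2: substrate peptide 500 nM and SAM 20 uM, 2 h RT. Step 3: anti-H3K9me1 antibody and AlphaScreen beads, 10 min, then plate read.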
PI5P4K alpha inh: blocks human PI5P4K alpha kinase activity | P48426 | PI5P4Kalpha enzyme, ADP-Glo luminescence, 60 min; stronger effect = lower value | max response, % | hit rate 1.2% among 330,000; active = max response of -50% or lower; inconclusive = between -30% and -50%; inactive = -30% or higher; also: value at the top dose of about 77 µM
Target sequence (P48426 whole entry, looked up): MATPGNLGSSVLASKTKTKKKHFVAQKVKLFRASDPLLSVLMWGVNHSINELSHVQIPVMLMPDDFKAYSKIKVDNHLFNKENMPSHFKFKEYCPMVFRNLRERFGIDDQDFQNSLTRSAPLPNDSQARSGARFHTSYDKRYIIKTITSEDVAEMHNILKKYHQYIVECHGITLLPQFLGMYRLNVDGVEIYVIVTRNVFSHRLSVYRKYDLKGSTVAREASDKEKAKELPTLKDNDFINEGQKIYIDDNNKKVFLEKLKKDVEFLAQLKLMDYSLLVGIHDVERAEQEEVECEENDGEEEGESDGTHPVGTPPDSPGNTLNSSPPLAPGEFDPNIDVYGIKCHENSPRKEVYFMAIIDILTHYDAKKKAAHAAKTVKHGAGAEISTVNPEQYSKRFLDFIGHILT
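qHTS, 1536-well: enzyme/substrate mix, compound by pin tool, 5 microM ATP final; RT 60 min; ADP-Glo reagents 1 (45 min) then 2 (30 min); luminescence.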
PLK1 PBD block: blocks phosphopeptide binding to human PLK1 polo-box domain; Plk1 PBD binding of FITC phosphopeptide, fluorescence polarization; hit rate 2.8% among 360,000; Potency, µM, actives largely listed as inhibitors; also: series mostly up to about 57 µM; nearly all actives have a fitted effect of over 65% in size
Numbers stand for hits; 0 = inactive; ? = inconclusive; - = not tested or not shown; [ ] = dose if it differs, or a comment. Only some compounds are listed: those with a hit (about 12% of all), similar ones and a draw of the others. Unless noted, calls follow the shape of the dose curve; as a rule, active = well fitted curve in the direction sought with a large enough effect; inconclusive = small, poorly fitted or top-dose-only effect, or another doubt; inactive = no such curve, though single readings can be large; an effect the other way counts as inactive or inconclusive.

SMILES | JMJD2A Tudor inh | HP1b binding inh | BAZ2B inh | G9a inh | PI5P4K alpha inh | PLK1 PBD block
COc1ccccc1NC(=O)c1nc[nH]c1C(=O)Nc1ccccc1OC | 0 | ? | ? | 11.2µM | 0 | ?
CC1=NN(c2ccccc2)C(=O)/C1=C\c1sccc1C | ? | ? | 7.1µM | ? | 0 | 11µM
CC(c1ccccc1)n1c(N2CCNCC2)nc2c1c(=O)[nH]c(=O)n2C (stereo not drawn) | 0 | 0 | 0 | 0 | 0 | 0
CC1CCN(C(=S)NC(=O)c2ccc(F)cc2)CC1 | 0 | 0 | - | - | 0 | 0
COc1ccc(N/N=C(\C#N)C(=N)N2CCOCC2)cc1 | 0 | 0 | 0 | 28µM | 0 | 0
O=C(c1ccc2c(c1)N(Cc1cccc(Cl)c1)C(=O)c1ccccc1S2(=O)=O)N1CCN(Cc2ccccc2)CC1 | 0 | 0 | 0 | 0 | - | -
CN1C=CC=C/C1=C1\SC(=S)N(N)C1=O | 0 | 0 | 0 | 28µM | 0 | 0
COCCNC(=O)c1nn(-c2ccc(Cl)cc2)nc1CO | 0 | 0 | 0 | 0 | - | -
CCC(C)c1ccccc1N1CC(C(=O)NCCc2ccc(OC)c(OC)c2)CC1=O (stereo not drawn) | 0 | 0 | 0 | 0 | 0 | 0
CC(Sc1nnc(N)s1)C(=O)NNC(=O)c1cccc(Cl)c1 (stereo not drawn) | 0 | 0 | - | - | 0 | 0
CC(=O)Nc1cc2c(cc1Br)-c1ccccc1C2 | 0 | 0 | - | - | 0 | 0
COc1ccc(C(=O)NNC(=O)CN2CCN(c3nc(-c4ccccc4)cs3)CC2)cc1 | 0 | 0 | 0 | 0 | 0 | 0
O=c1c2ccccc2c2ccccc2c(=O)n1-c1ccccc1 | 0 | 0 | 0 | 50µM | 0 | ?
CN(C)CCN(Cc1ccco1)C(=O)c1oc2ccccc2c1NC(=O)COc1ccccc1 | 28.2µM | ? | ? | 44.7µM | 0 | ?
COc1cccc(-c2nnc(SCC(=O)Nc3cc(C)on3)n2C)c1 | 0 | 0 | 0 | 50µM | - | 0
COc1cc(C(CC(=O)N2CCCC2)c2c(OC)cc(OC)c3c(-c4ccccc4)cc(=O)oc23)cc(OC)c1OC (stereo not drawn) | 56µM | 0 | 50µM | 0[12.7 µM] | ? | 0
Cc1ccc2c(c1)N(C)/C(=C/c1cccc[n+]1C)S2 | ? | 0 | ? | 6.3µM | 0 | 0
COc1ccc(NC(=O)C(CC(=O)O)Cc2ccccc2)cc1 (stereo not drawn) | 0 | 0 | 0 | ? | - | 0
CNC(=O)c1c(NC(=O)CCS(=O)(=O)c2ccc(Cl)cc2)sc2c1CCN(C(=O)OC)C2 | 0 | 0 | 0 | 50µM | 0 | 0
O=S(=O)(NC1CC2CCC1C2)c1ccc(Br)cc1 (stereo not drawn) | 0 | 0 | 0 | 0 | 0 | 0
COC(=O)[C@]12CCCCC=C1N(Cc1cccc3ccccc13)C(=O)[C@H](CC(=O)N1CCN(C(=O)c3ccco3)CC1)C2 | - | - | - | - | 0 | 0
O=C(CCl)N(Cc1cc(=O)[nH]c2ccccc12)c1ccccc1 | 0 | 0 | 0 | 40µM | ? | 0
COc1cc(C(=S)N2CCCC2)cc(OC)c1OS(=O)(=O)c1ccc(NC(C)=O)cc1 | ? | ? | 0 | 32µM | 0 | 12µM
CCOc1ccc(/C=C/c2nc3ccccc3n2S(=O)(=O)c2cccc(Cl)c2)cc1 | 0 | 0 | - | 0 | - | -
Cc1cc2oc(C(=O)Nc3ccc(S(=O)(=O)Nc4ncccn4)cc3)cc(=O)c2cc1C | 0 | 0 | 0 | 0 | - | -
SMILES | JMJD2A Tudor inh | HP1b binding inh | BAZ2B inh | G9a inh | PI5P4K alpha inh | PLK1 PBD block
C/C=C/C(=O)Nc1nnc(C2CCCCC2)s1 | 0 | 0 | 0 | ? | 0 | 0
CSC1=C(C#N)C(c2ccncc2)C(C(=O)Nc2ccccc2)=C(C)N1 (stereo not drawn) | 0 | 0 | 0 | 25.1µM | 0 | 0
Cc1ccc(-n2ncc3c2CCCC3NC(=O)CCc2c(C)noc2C)cc1C (stereo not drawn) | 0 | 0 | 0 | ? | 0 | 0
Fc1ccccc1CN1CCC(Cc2ccccc2)CC1 | 0.89µM | ? | ? | - | 0 | 0
COc1ccc(N2CCN(S(=O)(=O)/C=C/c3ccccc3)CC2)cc1 | 0 | 0 | 0 | 0 | 0 | 0
COc1ccc(OC)c(NC(=O)C2CC2c2ccccc2)c1 (stereo not drawn) | 0 | 0 | 0 | 0[0.501 µM] | 0 | 0
CCCCn1c(SCC(=O)NC2CC2)nnc1-c1ccncc1 | 0 | 0 | 0 | 0 | 0 | 0
O=C(NNC(=O)C1CC(=O)N(Cc2ccccc2)C1)c1ccc(F)cc1 (stereo not drawn) | 0 | 0 | 0 | 0[0.501 µM] | 0 | 0
COC(=O)[C@H]1C[C@@]2(O)CN(S(=O)(=O)c3ccc(C)cc3)C[C@@]2(OC(=O)Nc2cccs2)C[C@H]1C(=O)OC | - | - | - | - | 0 | 0
O=C(Nc1cc(S(=O)(=O)Nc2ccc(Cl)cc2)ccc1N1CCCCC1)c1ccc(F)cc1 | ? | ? | 0 | 10µM | 0 | 12µM
O=C1CC(N2CCN(c3ccc(Cl)cc3)CC2)C(=O)N1c1ccc(F)cc1 (stereo not drawn) | 0 | 0 | 0 | 0 | 0 | 0
C/C=C\C=C/C(=O)Nc1cccc(C2=NOC3(C2)C[C@@H](C(N)=O)N(C(=O)c2ccccc2)C3)c1 (stereo partly drawn) | - | - | 0 | ? | - | -
O=C(O)COc1ccc(Oc2ccccc2)cc1 | 0 | 0 | 0 | 0 | 0 | 0
Oc1ccc(N=C/C=C/c2cccc(Br)c2)cc1-c1nc2ccccc2s1 | ? | 0 | ? | 7.9µM | -59 | ?
Cn1cccc1/C=C1\CC(C(C)(C)C)C/C(=C\c2cccn2C)C1=O (stereo not drawn) | 40µM | ? | 28µM | ? | - | 0
CC/C(O)=C1\C(=O)CCCC1=NCCc1c(C)[nH]c2ccc(C)cc12 | 0[11.4 µM] | 0 | ? | 0 | 0 | 29.9µM
O=S(=O)(c1ccc(C2CCCCC2)cc1)N1CCN(c2cc(Cl)ccc2Cl)CC1 | 0 | 0 | 0 | 0 | - | -
CCCCNC(=O)C1c2ccccc2OCC(=O)N1C1CC1 (stereo not drawn) | - | - | - | - | 0 | 0
COc1ccc(C2=C(N3CCN(c4cccc(C)c4)C(C)C3)c3ccccc3C2=O)cc1 (stereo not drawn) | 7.1µM | ? | 4.5µM | 5µM | - | -
CCOc1cc(/C=C2\C(=O)NN(c3ccccc3)C2=O)cc([N+](=O)[O-])c1O | 50.1µM | 39.8µM | ? | 31.6µM | -56.9 | 16.8µM
COc1ccc(C=Nc2cccc3c(=O)[nH][nH]c(=O)c23)c2ccccc12 | 0 | 0 | 0 | 50µM | - | 0
CC(=O)Nc1ccc(C(=O)N/N=C/c2cc(Br)cc(Br)c2O)cc1 | 56µM | ? | 0 | 0 | 0 | ?
CN1CCc2c(sc3c2C(=O)NC(c2ccc(C(C)(C)C)cc2)N3)C1 (stereo not drawn) | ? | 0 | 0 | 8.9µM | - | -
Cc1onc(-c2ccccc2)c1C(=O)N/N=C/c1cccs1 | 0 | 0 | 0 | 0 | 0 | 0
COc1cc(/C=N/Nc2ccc(F)cc2F)cc(OC)c1OC | 0 | 0 | 0 | 1.8µM | 0 | 0
SMILES | JMJD2A Tudor inh | HP1b binding inh | BAZ2B inh | G9a inh | PI5P4K alpha inh | PLK1 PBD block
Cc1ccc(C(=O)Nc2ccc(Br)cc2)cc1S(=O)(=O)Nc1ccccn1 | 0 | 0 | 0 | 79µM | 0 | 0
O=C(/C=C/c1ccco1)NCC(=O)N/N=C/c1ccc([N+](=O)[O-])cc1 | 14.1µM | ? | ? | ? | -60.5 | 10.6µM
COc1ccccc1N(CC(=O)NCCSc1ccccn1)S(=O)(=O)c1ccccc1 | 0 | 0 | 0 | 0 | 0 | 0
CCN(CC)CCNCc1cc(Cl)c(OCC(=O)Nc2ccccc2)c(OC)c1 | 0 | 0 | 0 | 45µM | 0 | 0
O=C(O)CSc1nnc(-c2ccc(S(=O)(=O)N3CCCC3)cc2)n1Cc1ccco1 | 0 | 0 | 0 | 56µM | - | 0
Cc1cccc(N(CC(=O)NCCSc2ccc(Cl)cc2)S(C)(=O)=O)c1C | 0 | 0 | 0 | 0 | - | -
CCC(=O)Nc1cc(Cl)ccc1C(=O)O | 79.4µM | 0 | ? | 0 | 0 | 0

From PubChem
